Assay results as given in ChEMBL document CHEMBL4513216, “Probing the Open Global Health Chemical Diversity Library for Multistage-Active Starting Points for Next-Generation Antimalarials” (ACS Infect Dis, 2020).
Screen size: about 69,000 compounds; about 8,600 (12%) showed an effect of 50% or more. Shown is part of a subset that was picked to be rich in strong results.

test system: Plasmodium berghei; assay: Screen against P. berghei liver stage (PbLuc), transformed with Luciferase, at 10uM; assay type: functional, HepG2; conditions: tested at 10 uM

SMILES	INHIBITION [%]
COc1c(CNC2CCOc3c(F)cccc32)c(C)nn1C (centres undefined)	20
CC(Cn1cccn1)NC(=O)c1ccsc1 (centres undefined)	15.7
Cc1nnc(CN2CCCC2c2ccc(C(C)(C)C)cc2)o1 (centres undefined)	38.8
O=c1c2ccc(C(F)(F)F)cc2ncn1CCCN1CCCCC1CO (centres undefined)	56.6
CCS(=O)(=O)N1CC(c2nc(-c3cccs3)no2)C1	9.41
CN1CCC(Oc2ccc(NC(=O)c3cccc(Cl)c3)cc2)CC1	65.1
O=C(NCC(O)COc1ccc(C(F)(F)F)cc1)Nc1nncs1 (centres undefined)	14.8
Cc1cc(CN[C@@H](C)C(N)=O)c(C)s1	16.3
CN(Cc1csc(-c2cccs2)n1)C(=O)CCn1ccccc1=O	-33
CC1(C2CCN(CCCC(=O)O)CC2)CN(Cc2ccccc2)C(=O)O1 (centres undefined)	7.52
CC(=O)N1CCn2c(-c3ccccc3)cnc2C12CCNCC2	33
Cc1ccc(C(=O)N2C[C@H](NS(C)(=O)=O)[C@@H](C(C)C)C2)cc1F	14.3
COc1ccccc1C1(CNc2snc(Cl)c2C#N)CCCC1	80.2
Cc1nc(CN2CCCC(NCc3csc(C(C)(C)C)n3)C2)no1 (centres undefined)	22.3
COCCNC(=O)c1cc(C)nc(C2CCN(C)CC2)n1	-22.5
O=C(O)c1ccn(-c2ccccc2NS(=O)(=O)c2cccc(Cl)c2F)n1	32.9
O=C1[C@H]2CN(S(=O)(=O)C3CC3)C[C@H]2CN1Cc1cccnc1	15.4
Cc1n[nH]c(C2CN(C(=O)c3cc4c(s3)CCC4)CCO2)n1 (centres undefined)	0.914
CNS(=O)(=O)CC(=O)NCc1cc2c(s1)CCCCC2	28.9
CCCc1ccc2oc(C(=O)N3CCN(CCOC)CC3)c(C)c2c1	-13.1
Cc1cccc(Cc2cc(C)nc(C3CCCNC3)c2)c1 (centres undefined)	54.5
COc1ccc(N2CCC(N(C)C(C)C(=O)N(C)C)CC2)cc1 (centres undefined)	45.3
CN(Cc1cn2c(n1)CN(CC1CCOC1)CC2)Cc1ccco1 (centres undefined)	53.2
CC(C)CC(NCc1ccsc1)c1ccccn1 (centres undefined)	44.6
CCc1nnc2n1CCN(Cc1cc(Cl)c3c(c1)OCCCO3)C2	23.6
O=C([C@H]1CCCO1)N1CCC2(CC1)CNCc1ccccc12	17.2

SMILES	INHIBITION [%]
CC(=O)Nc1nc(C2CCN(C(=O)c3cncs3)CC2)cs1	48.6
CN1CC2(CCCN(Cc3ccc(Oc4ccccc4)cc3)C2)OC1=O (centres undefined)	55
Cc1noc(-c2ccnc(Oc3ccc(CN4CCCC4)cc3C)c2)n1	89
COCCc1noc(CN(C)c2nc(C)cc(C)n2)n1	47.6
Cc1ccc(N2CCN(C(=O)CN3C[C@H]4CC[C@@H]3C4)CC2=O)cc1	32.1
Cc1ccsc1C(CNC(=O)c1cc(=O)[nH]c(=O)[nH]1)N(C)C (centres undefined)	-27.5
CC(C)CN1CCCC1c1ccc(C(=O)Nc2cc[nH]n2)s1 (centres undefined)	22.3
CC(NC(=O)NCCn1ccnc1)c1nncn1C (centres undefined)	39.3
Cn1ncc2c1NC(=O)CC2c1c(Cl)cccc1Cl (centres undefined)	25.1
O=C(NC1CCN(c2cc(-n3ccnc3)ncn2)CC1)c1ccncc1	69.1
O=C(N1CCCC1)N1CCC2(CC1)COCCN(Cc1cccnc1)C2	41.6
COc1ncccc1-c1cc(C(N)=O)ccn1	52.2
CCN1CCN(C(=O)C2CCCc3[nH]ncc32)CC1 (centres undefined)	-24.9
O=C(O)CSC1CCc2ccccc2NC1=O (centres undefined)	18.4
Cc1ccc(C(=O)N(CC2CCCO2)c2ccncc2)o1 (centres undefined)	24.1
Cn1ccnc1CN1C(=O)CO[C@H]2CN(CCCc3ccccc3)C[C@H]21	27.5
Cc1noc2ncc(C(=O)NCC3CCCO3)cc12 (centres undefined)	-17.45
CCCOCCn1ncc(N2CCCC2)cc1=O	-49.2
CC(C(=O)Nc1ccc(N2CCOCC2)nc1)n1cncn1 (centres undefined)	53
Cc1cc(S(=O)(=O)N2CCCN3CCCC3C2)ccc1F (centres undefined)	88.1
CN(C)C(=O)c1cccc(C2CCN(c3ncccn3)CC2)n1	-19.7
Cn1ccnc1N1CCN(C(=O)Cc2ccc(Cl)cc2)CC1	-17.2
COC(=O)C(NC(=O)C1CCCC1)c1cc(F)ccc1F (centres undefined)	29.4
COCCn1c2c(ccc1=O)CC(NS(C)(=O)=O)CC2 (centres undefined)	58.6
O=C1CCCCN1CCC(=O)N1CCCCC1c1ccc(F)cc1 (centres undefined)	53.6
COc1ccccc1OCCNCc1c(C)nn(C)c1N(C)C	-11.98

SMILES	INHIBITION [%]
CCOCC1CN(C(=O)c2cccnc2)Cc2cnn(C)c21 (centres undefined)	-2.35
CN(CC(O)C(F)(F)F)C(=O)Nc1cccc(C(F)F)c1 (centres undefined)	40.7
Cc1cnc(-c2nc(NC3CC3)ncc2-c2cc(C)no2)cn1	8.72
CCO[C@H]1C[C@@H](O)C12CCN(C(=O)CCN1CCCC1=O)CC2	14.5
CSC1(CNC(=O)CCc2ccc(Cl)s2)CCOCC1	-19.1
Clc1ccc(OCCNCCn2cccn2)cc1	9.14
N#Cc1ccccc1C(=O)NCCC1CN(Cc2ccco2)CCO1 (centres undefined)	23.3
O=C(NCc1ccc(-n2cncn2)nc1)c1cc(Cl)c2c(c1)OCCO2	9.54
c1cncc(-c2nc3c(c(NCC4(c5ccncc5)CC4)n2)CCC3)c1	-5.38
CC1CN(C)c2ccccc2CN1CCn1cncn1 (centres undefined)	38
CSCCC(=O)N1C[C@@H](C)[C@](O)(C(C)C)C1	22.5
CN(Cc1ccc(-n2cccn2)cc1)c1cc(N)nc(N)n1	82.2
O=C1CC2(CCN(Cc3ccncc3)C2)CN1c1cccc(F)c1 (centres undefined)	-11.6
Cc1cnn(CC2CCCCN2C(=O)c2ccccc2-n2cccn2)c1 (centres undefined)	38.8
O=C(NCCCO)c1cnc(-c2ccccc2)nc1O	48.5
Cc1ccc(CN2CCOCC3(C2)CN(c2ccc(C)s2)C(=O)CO3)o1 (centres undefined)	64.2
O=C(O)c1cccnc1CN1CCCCC1CCc1cccc(O)c1 (centres undefined)	41.2
CC(=O)Nc1ccc(CC(=O)N2CC(S(=O)(=O)C3CCCCC3)C2)cc1	13.1
COCCN1CCCN(C(=O)NC(C)Cn2ccnc2)CC1 (centres undefined)	26.3
CCNC(=O)CCCC(=O)N1CCc2cc(Cl)cc(Cl)c2C1	-4.52
CN1C(=O)CC(c2cnn(C)c2)C12CCN(C(=O)c1ccco1)CC2 (centres undefined)	10.1
CC(OCC1CC1)C(=O)Nc1cccc(C(=O)Nc2ccncc2)c1 (centres undefined)	82.4
O=C(CCn1cccn1)N1CCSCC1	4.55
CC(C)NC(=O)Nc1ccc(CNCc2cccc(OC(F)F)c2)cc1	38.6
Cc1ccc(CN2CCC3(CC2)CC(N2CCN(C)CC2)CO3)s1 (centres undefined)	47.4
c1cnn(Cc2nnc3n2CCCN(CC2CCOCC2)C3)c1	27.9

SMILES	INHIBITION [%]
CC(C)(C)NC(=O)c1ccn(COc2c(Cl)cccc2Cl)n1	20.9
OC1(CNCc2ccc(F)c(C(F)(F)F)c2)CCOC1 (centres undefined)	3.69
O=S(=O)(c1cccs1)N1CC[C@@H](O)[C@@H]1Cc1ccncc1	71.9
CN(C)C(=O)C1CCN(c2cncc(-n3cccn3)n2)CC1	41.4
CN1CC2(CCN(Cc3cccc(C#N)c3)CC2)CC1=O	43.1
COc1ccc(NC(C)C(=O)N2CCN(c3ccccc3)CC2)cn1 (centres undefined)	21.6
CS(=O)(=O)NCc1cncc2c1CCN(C(=O)c1cccnc1)C2	4.57
COc1ccc(C(C(=O)O)N2CCCN(C3CCCCC3)CC2)cn1 (centres undefined)	32.7
c1ccc(COCCN2CCc3[nH]cnc3C2c2ccoc2)cc1 (centres undefined)	9.63
CN(C)Cc1csc(-c2nccn2Cc2ccsc2)c1	66.1
CC(C)c1cc(-c2cnn(C)c2C2CC2)c(C#N)c(N)n1	-14.3
O=C(O)CCNC(=O)Cc1csc(-c2cccc(Cl)c2)n1	25.1
CN(CCc1ccc2c(c1)CCO2)C1CCS(=O)(=O)CC1	19
Fc1ccc(-c2nc(CNC3CCc4ncnn4C3)co2)cc1 (centres undefined)	23.7
O=C(Nc1cnn(-c2ccccc2Cl)c1)NC1CCC(O)CC1 (centres undefined)	-66.7
CCN(CC1CN(Cc2ccccn2)CCO1)c1cccnn1 (centres undefined)	-32.2
O=C(c1cnn(-c2ccccc2)n1)N1CCCC(n2cccn2)C1 (centres undefined)	33.8
CC(C)c1cc(C(=O)NCC2CCCN(C(C)C)C2)n(C)n1 (centres undefined)	34.1
NC(=O)c1cccc(CNCC=Cc2ccccc2)c1	17.1
CCOC1CC2(CCN(C(=O)COC)CC2)c2cc(F)ccc21 (centres undefined)	19.8
CC(=O)NCCC(=O)NCC1(c2c(F)cccc2F)CCCC1	24.2
COc1cc(C(=O)NCc2ccc3c(c2)CCCN3C)cc(OC)c1Br	34.7
COCC1COCCC12CCN(S(=O)(=O)c1cccnc1)CC2 (centres undefined)	36.5
Cc1cn2c(n1)CCC(NS(=O)(=O)c1sc(C)nc1C)C2 (centres undefined)	21.5
CCCn1ncc(CN(CCN(C)C)Cc2ccsc2)c1C	57.5
COc1ncccc1C(=O)N1CCCC1c1nc(-c2ccccc2)no1 (centres undefined)	64.9
